Tgondii IFNg: T. gondii growth inhibition with IFN-gamma, primary screen, cell-based; 69,000 compounds, 3.8% hits; activity change, negative = inhibition, % (concentration not given with the values); Toxoplasma gondii growth in IFN-gamma-treated host cells; stronger effect = lower value; in the data active = activity change below about -70%, passing the limit was not always enough;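 note: host cells are HeLa cells infected with Toxoplasma gondii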
Numbers stand for hits; i = inactive; ! = not active in a repeat. The entries come from a sample that favours hits as a whole.

SMILES | Tgondii IFNg
Cc1ccc(C(=O)N2CCN(C)C3(CCN(C)CC3)C2)c(=O)[nH]1 | i
CC1(C)C2CC(=O)[C@]3(C)C(CC[C@@]4(C)[C@H](c5ccoc5)OC(=O)[C@H]5O[C@]543)[C@@]2(C)C(=O)C[C@H]1O (some centres not stated) | i
COC(=O)c1ccccc1NC(=O)c1cc2cccnc2n(Cc2ccccc2)c1=O | i
O=C(Nc1ccc(Br)cc1F)c1cc2cccnc2n(Cc2ccccc2F)c1=O | i
Cc1nn(CCNC(C)Cn2ccnc2)c(C)c1Cl (configuration not stated) | i
O=C(CCCN1CCC2(CC1)C(=O)N(Cc1cccc(F)c1)CN2c1ccccc1)c1ccc(F)cc1 | -82.8!
CN(C)c1ccc(/C=C/C(=O)C2C(=O)N(C)C3(C)CC2c2cc(Cl)ccc2O3)cc1 (configuration not stated) | i
Cc1ccc(-c2cc(C(=O)N3C[C@H]4C[C@@H](C3)c3cccc(=O)n3C4)n[nH]2)o1 | i
O=C(NCc1cccs1)c1cc2cccnc2n(Cc2ccccc2F)c1=O | i
c1cnc(NC[C@@H]2OC[C@@H]3CN(Cc4ccco4)CC[C@@H]32)nc1 | i
C=CCCC(=O)N1CC[C@@H]2OCCN(Cc3cccnc3)[C@@H]2C1 | i
O=C(Nc1ccc(F)cc1)c1c(O)c2cccnc2n(Cc2ccccc2)c1=O | i
CCc1ccc(CN2C[C@H](OC)[C@@H]3COC[C@@H]32)o1 | i
COc1cc2cc(c1Cl)N(C)C(=O)C[C@H](OC(=O)C(C)C)[C@]1(C)O[C@H]1[C@H](C)[C@@H]1C[C@@](O)(NC(=O)O1)[C@H](OC)/C=C/C=C(/C)C2 | -80.5
O=C(Nc1cccc(C(F)(F)F)c1)c1cc2cccnc2n(Cc2ccc(F)cc2)c1=O | i
Cc1ccc(CNC(=O)c2cc3cccnc3n(Cc3ccc(F)cc3)c2=O)cc1 | i
COc1cc(N2CC[C@@H]3[C@H]2CCN3Cc2cccnc2)ncn1 | i
CCCCc1ccc(NC(=O)c2cc3cccnc3n(Cc3ccc(F)cc3)c2=O)cc1 | i
Cc1cc(CN2C[C@H]3COC[C@H](CC(=O)N(C)C)[C@@H]3C2)no1 | i
CCN(Cc1ccc(F)cc1)C(=O)C(C)N1CCCC1=O (configuration not stated) | i
Cc1cccc(CN2C[C@H]3OCCN(C)[C@H]3C2)n1 | i
OC1(c2ccc(F)cc2)CCCC2CNCC21 (configuration not stated) | i
O=C(NCc1c(F)cccc1F)c1cc2cccnc2n(Cc2ccc(F)cc2)c1=O | i
Cc1ccc2c(c1)Cc1c(C(=O)NN3CCCCC3)nn(-c3ccc(Cl)cc3Cl)c1-2 | -74.6!
Fc1cc(F)c2c(c1)[C@H]1C=CC[C@H]1C(c1cccnc1)N2 (some centres not stated) | -73.8
SMILES | Tgondii IFNg
CC(=O)O[C@@H]1CC2C(C)(C)C(=O)C=C[C@]2(C)C2CC[C@]3(C)C(=CC(=O)O[C@H]3c3ccoc3)[C@@]21C (some centres not stated) | -87.6
O=C(NCc1ccco1)c1cc2cccnc2n(Cc2ccc(F)cc2)c1=O | -95.0
Cn1cc(CN2CC[C@H]3C[C@H](c4ccncn4)O[C@H]3C2)cn1 | i
CC(C)CCCC1(C)C=Cc2c(O)c3c(c(CCC(C)C)c2O1)OC12C(CC4CC1C(C)(C)OC2(CCC(C)C(=O)O)C4O)C3=O (configuration not stated) | i
O=C(NCc1ccccc1F)c1c(O)c2cccnc2n(Cc2ccccc2)c1=O | -112
Cc1cc(N2C[C@H](c3cc(F)cc(F)c3)[C@@H]3[C@H]2C2CCN3CC2)nc(N)n1 | i
CC(C)N(C)CC1CCC2(CCNCC2)CO1 (configuration not stated) | i
COc1cc2c(cc1OC)[C@@H]1C(=O)c3ccc(OC)c(CC=C(C)C)c3O[C@@H]1CO2 | i
Cc1ccc(NC(=O)c2cc3cccnc3n(Cc3ccc(F)cc3)c2=O)cc1C | i
COc1ccc2c(c1)C1(CCN(C(=O)c3ccc(Oc4ccccc4)cc3)CC1)CC2CC(=O)O (configuration not stated) | i
O=C(Nc1ccc(C(F)(F)F)cc1)c1cc2cccnc2n(Cc2ccc(F)cc2)c1=O | i
CC(=O)O[C@@]12CO[C@@H]1C[C@H](O)[C@@]1(C)C(=O)[C@H](O)C3=C(C)[C@@H](O)C[C@@](O)([C@@H](OC(=O)c4ccccc4)[C@H]21)C3(C)C | -76!
CCS(=O)(=O)NC[C@@]12COC[C@H]1CN(Cc1c(C)noc1C)C2 | i
Cc1noc(C)c1CN1CC2CC(C(=O)NCC(C)C)C(C1)O2 (configuration not stated) | i
COC(=O)c1cccc(CN2CCO[C@@H]3CCCC[C@H]32)n1 | i
Cc1cc(CN2CC[C@H]3OCC[C@@H](C(=O)N(C)C)[C@@H]3C2)no1 | i
CC(C)CN1CCC2(COCc3cnc(N(C)C)nc32)C1 (configuration not stated) | i
Cc1ccc(N2CCO[C@@H]3CNCC[C@H]3C2)nn1 | i
Cc1cccc2nc(CNC(=O)C3CC4(CCNCC4)CN3)cn12 (configuration not stated) | i
CC(=O)OC1CC[C@@]2(C)C(CCC3C2CC[C@]2(C)C(C4=CC(=O)OC4)C(OC(C)=O)CC32O)C1 (some centres not stated) | -80
CCC1(O)C(=O)OCc2c1cc1n(c2=O)Cc2cc3ccccc3nc2-1 (configuration not stated) | -106
CC(Cc1ccccc1F)NCc1ccc(C(=O)N2CCCC2)cc1 (configuration not stated) | i
COC(=O)CN1CN(c2ccccc2)C2(CCN(Cc3ccc4ccccc4c3)CC2)C1=O | i
Cc1noc(C)c1CN1CC[C@@H]2C[C@H](C(=O)N(C)C)O[C@@H]2C1 | i
COc1ccc(NC(=O)c2c(O)c3cccnc3n(Cc3ccccc3)c2=O)cc1 | i
SMILES | Tgondii IFNg
CCc1ccccc1NC(=O)c1cc2cccnc2n(Cc2ccccc2F)c1=O | i
O=C(NCCCc1ccccc1)c1cc2cccnc2n(Cc2ccc(F)cc2)c1=O | i
CC(C)CCNC(=O)c1cc2cccnc2n(Cc2ccc(F)cc2)c1=O | i
Cc1ncc(C(=O)NC2CCN(CC3(c4ccc(Cl)cc4)CCC3)CC2)c(C)n1 | i
Cc1occc1C(=O)N1CC[C@H]2[C@@H]1CCN2Cc1cccnc1 | i
O=C(NCCc1ccccc1)c1cc2cccnc2n(Cc2ccccc2F)c1=O | i
CC(NC(=O)c1c(O)c2cccnc2n(Cc2ccccc2)c1=O)c1ccc(F)cc1 (configuration not stated) | -113
c1ccc(CN2CCO[C@H]3[C@H]2CC[C@H]3OCc2cccnc2)nc1 | i
N#CC(C#N)=Cc1ccc(O)c(O)c1 | i
O=C(Nc1ccc(Oc2ccccc2)cc1)c1cc2cccnc2n(Cc2ccccc2F)c1=O | i
O=C1NCCN2CCN(C3CCN(Cc4cccnc4)CC3)CC12 (configuration not stated) | i
c1cncc(N2CCOCC3(CCCN(Cc4ccoc4)C3)C2)c1 (configuration not stated) | i
CC(=O)NC1CCSC1=O (configuration not stated) | -78!
CCC(=O)N1CCC2(CC1)C(=O)N(Cc1cccnc1)CCN2C | i
Cc1cccc(C)c1NC(=O)c1cc2cccnc2n(Cc2ccccc2F)c1=O | i
Clc1ccc(COC(Cn2ccnc2)c2ccc(Cl)cc2Cl)cc1 (configuration not stated) | -74.7!
